# In all, about 52,000 compounds went through this assay and about 4,300 (8.3%) were called active. What follows is part of a selection rich in actives, with near analogues and random picks from the rest. A number with no mark means an inactive call. Rule as the data show it: active = survival mostly below about 52% (no sharp cut-off); inactive = mostly above about 56%.
# System: DeltatarO mutant
# Assay: growth inhibition of S. aureus wild type versus tarO mutant, primary screen, teichoic acid synthesis inhibitors, RN4220, OD600 (AID 463173)
# Settings: OD600, 18 h, stronger effect = lower value, screened at 18.75 µg/mL (by protocol)
row,Compound,survival
1,COC(=O)CC1=C(C(=O)OC)C(c2ccc(C(=O)OC)cc2)C(C#N)=C(N)O1 (stereo not drawn),77%
2,COCCCNC(=O)CCCN1C(=O)CCn2nc(-c3cccn3C)cc21,97%
3,O=C(Cn1c(=O)nc(-c2ccccc2)c2ccccc21)Nc1ccc(Cl)c(C(F)(F)F)c1,90%
4,Clc1cccc(CNc2ncnc3c2nc2n3CCCC2)c1,88%
5,O=C1c2ccccc2-c2n[nH]c(=S)nc21,64%
6,CCc1nn2c(=O)cc(COC(=O)CNC(=O)c3ccccc3)nc2s1,123%
7,CCOC(=O)c1ccccc1NC(=O)c1sc2ccccc2c1Cl,36% (active)
8,COc1ccc(Cn2c(CNS(=O)(=O)c3ccc(C)c(C)c3)nc3cccnc32)cc1,17% (active)
9,Cc1ccc(CNCC(C)O)s1 (stereo not drawn),73%
10,CCOc1ccc(NC(=O)CN(Cc2ccccc2)S(=O)(=O)c2ccc(Cl)cc2)cc1,78%
11,Cc1ccc(/C=C/c2onc(C)c2S(=O)(=O)N2CCC(C(=O)N3CCN(c4cc(C)ccc4C)CC3)CC2)cc1,87%
12,CCc1ccc2ncc3c(-c4ccccc4)nn(-c4ccccc4)c3c2c1,5% (active)
13,COc1cccc(N2CC(NC(=O)CCCc3ccccc3)CC2=O)c1 (stereo not drawn),69%
14,CC(C)Oc1ccc(C2CC(=O)N(C)C2=O)cc1 (stereo not drawn),82%
15,Cc1ccc(-n2ncc(C(=O)Nc3ccc4c(c3)OCO4)c2C2CCN(C(=O)OC(C)(C)C)CC2)cc1,79%
16,Cc1cccc(OCc2nc(CC(=O)Nc3ccc(C)cc3C)cs2)c1,79%
17,COc1cccc(CNC(=O)c2cc3c(-c4ccccc4F)nn(C)c3s2)c1,59%
18,COc1cc2c(-c3cc(Br)ccc3O)nc3c(c(C)nn3-c3ccccc3)c2cc1OC,77%
19,CSc1nc(Nc2ccc(F)cc2)cc(-c2ccccc2)n1,-5% (active)
20,COc1ccccc1CNC(=O)c1ccc(-c2nc(CS(=O)(=O)c3ccc(C)cc3)c(C)o2)cc1,73%
21,CCNC(=O)CC1C(=O)N(c2ccc(F)cc2)C(=O)N1CCOC (stereo not drawn),84%
22,COc1ccc(NC(=O)CC2C(=O)N(c3cccc(OC)c3)C(=O)N2Cc2cccnc2)cc1 (stereo not drawn),94%

row,Compound,survival
1,O=C(NC1CCCCCC1)c1ccc2c(c1)sc1nc(-c3ccccc3)cn12,55%
2,O=C(O)c1ccc(N2CCOCC2)cc1,80%
3,Cc1cc2c(cc1S(=O)(=O)N(CCN(C)C)Cc1ccco1)OCC(=O)N2,98%
4,CCOC(=O)c1c(NC(=O)CSc2cn(CCNC(=O)c3c(F)cccc3F)c3ccccc23)sc2c1CCC2,93%
5,Cc1ccc(-c2cc(C(F)F)n3ncc(C(=O)Nc4cn(C)nc4C)c3n2)cc1,89%
6,CCOC(=O)c1ccccc1NC(=O)Cn1c(=O)n(Cc2nc(-c3ccccc3)no2)c(=O)c2ccccc21,72%
7,CC(C)c1ccc(OCC(=O)Nc2cc(-c3nc4ncccc4o3)ccc2Cl)cc1,150%
8,CC1CCCN(C(=O)c2cc3c(=O)n(C)c4ccccc4c3s2)C1 (stereo not drawn),138%
9,N#C/C(=C/c1ccc(-c2ccc(S(N)(=O)=O)cc2)o1)C(=O)Nc1cc(Cl)ccc1Cl,46%
10,COc1cc(OC)c(C2Nc3ccccc3-c3nnc(SCc4ccccc4)nc3O2)cc1OC (stereo not drawn),54%
11,CCC1CN(C(=O)N2CCC(C(=O)Nc3cc(C)ccc3C)CC2)c2ccccc2O1 (stereo not drawn),98%
12,Cc1ccc2oc(C(=O)Nc3c(C(=O)Nc4ccccc4)oc4ccccc34)cc(=O)c2c1,73%
13,O=C(NC1CC(=O)N(c2cccc(F)c2)C1)c1ccc(Br)o1 (stereo not drawn),101%
14,CCOc1ccccc1CNC(=O)c1ccc(Cn2c(SCc3ccccc3)nc3cccnc32)cc1,74%
15,COc1cccc(-n2cc(C(=O)NCc3cccc(Cl)c3)c3ccccc3c2=O)c1,58% (active)
16,O=C(CSc1nc2ccccc2n1Cc1ccc(F)c(Cl)c1)N1CCN(c2ccc(F)cc2)CC1,61%
17,COc1ccc(-c2cc(C(F)(F)F)n3nc(-c4ccccc4)cc3n2)cc1OC,61%
18,CCN(CC)S(=O)(=O)c1nnc(NC(=O)COc2ccc(Cl)cc2)s1,87%
19,CCN1CCN(Cc2nc3cc(NC(=O)c4ccccc4[N+](=O)[O-])ccc3n2CC)CC1,78%
20,CCC(C(=O)Nc1cc(C)ccc1OC)n1nnc(C(=O)OC)c1C(=O)OC (stereo not drawn),94%
21,CCOCCc1nn2c(=O)cc(COC(=O)c3ccccc3NC(=O)CC(C)C)nc2s1,89%
22,COc1cc(OC)cc(C(=O)Nc2ccc(-c3nc4cc(C(C)C)ccc4o3)cc2)c1,45% (active)

row,Compound,survival
1,CCOC(=O)N1CCN(Cc2nc3cc(NC(=O)c4ccccc4Cl)ccc3n2C(C)C)CC1,70%
2,CC(=O)N1CCCc2cc(S(=O)(=O)N3CCCC(C(=O)Nc4cccc(F)c4)C3)ccc21 (stereo not drawn),87%
3,COc1ccc(C2C=C(c3ccccc3)Nc3nc(NC(=O)/C=C/c4ccccc4)nn32)cc1 (stereo not drawn),59%
4,CCOC(=O)c1sc2cccc(F)c2c1S(=O)(=O)Nc1ccccc1F,99%
5,Cc1cccc(NC(=O)CSc2nc3ccccc3nc2N2CCC(C)CC2)c1,8% (active)
6,CCCSc1ncc(Cl)c(C(=O)Nc2c(C(=O)c3ccc(F)cc3)oc3ccccc23)n1,44% (active)
7,Cc1ccc(CNC(=O)c2nnc(Cc3ccc(Cl)cc3)o2)cc1,99%
8,CCCC(=O)N1CCCC(c2nc3c(nnn3Cc3ccccc3)c(=O)[nH]2)C1 (stereo not drawn),102%
9,CN(C)c1ccc(-c2nc(-c3cccs3)c(-c3cccs3)[nH]2)cc1,47% (active)
10,COc1ccc(-c2cn3c(n2)sc2cc(C(=O)NCCc4ccccc4)ccc23)cc1,86%
11,CCOc1cc(C2C(C(=O)OC)=C(C)NC3=C2C(=O)c2ccccc23)cc(Cl)c1O (stereo not drawn),29% (active)
12,O=C(CSc1oc(-c2ccco2)nc1S(=O)(=O)c1ccc(Br)cc1)c1ccc(Cl)cc1,52%
13,O=c1[nH]c2ccc(N=Cc3ccc(F)cc3)cc2[nH]1,73%
14,Cc1ccc(NC(=O)Cn2cc(S(=O)(=O)c3ccccc3)c(=O)c3cc4c(cc32)OCO4)cc1,97%
15,Cc1cccc(CSc2nc(=O)c3c(n2C)NC(=O)CC3c2cccc(O)c2)c1 (stereo not drawn),46%
16,CCc1ccc2oc(-c3ccc(NC(=O)c4cccc(Cl)c4Cl)cc3)nc2c1,63%
17,Cc1cccc(-c2nc(SCC(=O)Nc3ccc4c(c3)OCO4)c(-c3ccccc3)[nH]2)c1,40% (active)
18,CCOc1cc2sc(N3CCC(C(=O)Nc4ccc(C(C)C)cc4)CC3)nc2cc1Br,75%
19,Cc1cc(C)n(-c2nc3ccccc3nc2Nc2ccc(C(C)C)cc2)n1,8% (active)
20,Cn1c(=N)n(CC(=O)c2ccc(-c3ccccc3)cc2)c2ccccc21,106%
21,CCn1c2ccccc2c2cc(NC(=O)COc3cccc(C)c3)ccc21,27% (active)
22,CC(C)NC(=O)C1CCN(C(=O)NCc2ccccc2)CC1,93%

row,Compound,survival
1,CCOC(=O)CSc1nnc(CNc2ccc(C)cc2C)n1-c1ccccc1,58%
2,CCS(=O)(=O)N1CCN(Cc2ccccc2)CC1,72%
3,CCc1ccc(CN(Cc2ccco2)C(=O)c2ccccc2Cl)cc1,46% (active)
4,CCN(C(=O)CSc1nc2ncccc2[nH]1)c1ccc(C(C)C)cc1,43% (active)
5,Cc1cc(C)c2c(=O)cc(C(=O)Nc3ccc(S(=O)(=O)Nc4nc(C)cc(C)n4)cc3)oc2c1,103%
6,CCOC(=O)c1cc(-c2ccc(OC)cc2)n(CCC(=O)Nc2cccc(C(C)=O)c2)c1C,64%
7,CCOC(=O)c1cccc(NC(=O)CCS(=O)(=O)c2ccc(Br)s2)c1,71%
8,N#Cc1cccc(NC(=O)C2CCN(c3nc(-c4ccc(Cl)cc4)no3)CC2)c1,82%
9,COc1ccc(CCNc2ncnc3c2cnn3-c2ccc(C)cc2)cc1,81%
10,Cc1ccc(C)c(N2CCN(CCCNC(=O)c3ccc4nc(N5CCC(C)CC5)sc4c3)CC2)c1,4% (active)
11,O=C(c1ccc(Cl)cc1)N1CCC(c2nc3ccccc3o2)CC1,79%
12,CCCc1ccc(OCC(=O)Nc2sc(C(=O)OCC)c(C)c2C(=O)OCC)cc1,82%
13,CCN1C(=O)c2ccccc2Sc2ccc(NC(=O)Nc3ccc(Br)c(C)c3)cc21,71%
14,COC(=O)c1csc(N)n1,95%
15,CCOC(=O)c1cnc(SC2CCc3ccccc3C2=O)nc1N (stereo not drawn),79%
16,Cc1ccc(CSC2=Nc3ccccc3C3=NC(CCC(=O)NCc4cccs4)C(=O)N23)c(C)c1 (stereo not drawn),76%
17,CN(C(=O)c1cc2sccc2n1Cc1ccc(F)cc1)C1CCCCC1,88%
18,COc1ccccc1N1CCN(C(=O)CNS(=O)(=O)c2ccc(Br)s2)CC1,116%
19,Cc1ccc2c(c1)-c1c(cnn1CC(=O)N1CCN(c3ccccc3F)CC1)CO2,73%
20,Cc1ccc(Cn2cnc3nc4c(cc3c2=O)CCCC4)cc1,81%
21,CCOc1ccc(OCC(=O)Nc2c(C(=O)Nc3ccc(C)cc3)oc3ccccc23)cc1,73%
22,Cc1cccc(NC(=O)Cn2c(=O)ccc3cc(S(=O)(=O)N4CCCC4)ccc32)c1C,105%
